Measured potencies and affinities stand elsewhere. The source made the active and inactive calls. The rule behind the calls is not given here.
Assay: VEEV TC-83 cytopathic effect inhibition, confirmation, cell-based, TC-83 strain, set 6 (AID 624449)

Structure (SMILES) | outcome
COc1ccccc1-n1c(CN2CCNCC2)nc2ccc([N+](=O)[O-])cc2c1=O | inactive
CCN1CCN(Cc2nc3ccc(C(=O)O)cc3c(=O)n2-c2ccccc2)CC1 | inactive
CCN1CCN(Cc2nc3ccc([N+](=O)[O-])cc3c(=O)n2C)CC1 | inactive

— PubChem BioAssay AID624449 (Southern Research Specialized Biocontainment Screening …, 2012)
